The whole screen tested about 310,000 compounds, of which about 14,000 (4.5%) showed an effect of 50% or more. The effect is printed as a negative number. The sample as a whole holds a higher share of strong results than the screen did.
target: human ether-à-go-go-related gene (hERG) potassium channel (human, UniProt Q12809); experiment: primary screen, population patch clamp on CHO cells stably expressing hERG; higher = less effect of the substance
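Further: peak tail current of the secondary pulse compared with the same well before compound.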

Sequence of human ether-à-go-go-related gene (hERG) potassium channel (Q12809 whole entry, looked up): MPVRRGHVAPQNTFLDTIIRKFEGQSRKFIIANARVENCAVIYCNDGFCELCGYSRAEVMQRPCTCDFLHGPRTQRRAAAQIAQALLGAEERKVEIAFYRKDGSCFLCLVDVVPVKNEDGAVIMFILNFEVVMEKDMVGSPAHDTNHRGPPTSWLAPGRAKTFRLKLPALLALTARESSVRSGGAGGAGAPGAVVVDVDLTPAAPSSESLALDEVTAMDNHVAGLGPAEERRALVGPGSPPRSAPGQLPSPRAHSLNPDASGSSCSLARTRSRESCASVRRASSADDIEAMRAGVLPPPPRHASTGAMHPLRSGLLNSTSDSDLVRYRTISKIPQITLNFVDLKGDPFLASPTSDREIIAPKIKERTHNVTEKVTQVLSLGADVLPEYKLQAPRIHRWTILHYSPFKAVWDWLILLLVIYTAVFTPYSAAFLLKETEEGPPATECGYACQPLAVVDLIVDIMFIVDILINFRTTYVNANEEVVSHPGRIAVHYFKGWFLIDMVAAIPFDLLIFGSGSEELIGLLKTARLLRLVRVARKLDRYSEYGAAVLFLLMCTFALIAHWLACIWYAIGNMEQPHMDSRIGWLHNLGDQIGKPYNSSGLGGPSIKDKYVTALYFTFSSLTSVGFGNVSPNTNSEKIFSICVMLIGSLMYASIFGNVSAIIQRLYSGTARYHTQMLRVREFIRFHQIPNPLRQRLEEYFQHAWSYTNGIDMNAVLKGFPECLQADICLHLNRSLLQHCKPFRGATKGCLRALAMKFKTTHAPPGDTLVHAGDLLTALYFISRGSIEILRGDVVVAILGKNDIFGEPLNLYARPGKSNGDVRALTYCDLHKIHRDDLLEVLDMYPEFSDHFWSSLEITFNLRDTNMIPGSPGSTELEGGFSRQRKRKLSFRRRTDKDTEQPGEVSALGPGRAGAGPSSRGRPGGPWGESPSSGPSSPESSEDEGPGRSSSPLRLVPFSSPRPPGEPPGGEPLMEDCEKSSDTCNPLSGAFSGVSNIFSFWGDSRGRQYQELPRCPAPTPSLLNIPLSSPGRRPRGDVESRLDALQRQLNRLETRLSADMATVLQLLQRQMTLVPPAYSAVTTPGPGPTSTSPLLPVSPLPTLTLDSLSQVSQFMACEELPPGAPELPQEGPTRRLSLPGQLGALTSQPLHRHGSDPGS

Structure (SMILES)	hERG current change (%, negative = inhibition) at 10uM [%]
COc1ccc(C(CNC(=O)C(=O)Nc2ccc3c(c2)OCO3)N2CCN(C)CC2)cc1 (stereo not shown)	-50.9
Cc1ccc(CN2CCN(Cc3cnc(C)s3)CC2CCO)cc1 (stereo not shown)	-19.4
O=C(O)CC(NC(=O)OCc1ccccc1)c1ccc(Br)cc1 (stereo not shown)	20.2
CCc1cc2cc(C)ccc2nc1SCC(=O)NNC(=O)c1ccco1	21.9
CCOc1ccc(Br)cc1S(=O)(=O)Nc1ccccc1N1CCOCC1	-15.8
CCCCCCCNC(=O)C1(CC2CC(c3ccc(Cl)cc3)=NO2)CCN(C(=O)c2cc(OCC)c(OCC)c(OCC)c2)CC1 (stereo not shown)	17.6
O=C(c1cnn2c1NC(c1ccc(Br)cc1)CC2C(F)(F)F)N1CCN(C23CC4CC(CC(C4)C2)C3)CC1 (stereo not shown)	-7.5
Cc1cc(C)c2c(CN3CCN(Cc4ccccc4)CC3)cc(=O)oc2c1C.Cl	-40.8
CCNC(=S)NC1CC2CCCC(C1)N2Cc1ccc(C)cc1 (stereo not shown)	-48.1
Cc1cc(NC(=O)c2cc(CC(C)C)on2)n(-c2ccccc2)n1	9.57
COC(=O)[C@H](Cc1ccccc1)NC(=O)N1CCCCCC1	13.5
Cn1cc(CC(=O)NC2CCCCC2)c2ccccc21	21.3
Cc1ccc(OCC(=O)N2N=C(C(F)(F)F)CC2(O)C(C)(C)C)cc1C (stereo not shown)	-15.9
Cc1ccc(SCc2cc(=O)[nH]c(N3CCOCC3)n2)cc1	-0.0128
CCCn1c(N)c(C(=O)CN(C)CC(=O)Nc2cccc(F)c2)c(=O)[nH]c1=O	-75.1
O=C(CSc1nnc(CNC(=O)c2ccco2)o1)Nc1ccc(OC(F)(F)F)cc1	-52.6
COc1ccc(C(=O)NCC(=O)OCc2ccc(F)cc2Cl)cc1OC	-1.96
CCC(=O)N(C(=O)CC)N1CCN(c2ccncc2S(=O)(=O)N2CCCCC2)CC1	-52.5
CC(NC(=O)CSc1nc(=O)cc(N)n1CCc1ccccc1)c1ccccc1 (stereo not shown)	1.91
Cn1c(-c2ccc(F)cc2)cnc1NCc1cc2c(cc1[N+](=O)[O-])OCO2.O=C(O)C(=O)O	-57.8

Structure (SMILES)	hERG current change (%, negative = inhibition) at 10uM [%]
COc1cc(/C=N/NS(=O)(=O)c2ccc(C)c([N+](=O)[O-])c2)cc([N+](=O)[O-])c1O	18.1
COc1ccc(CCNC(=O)CNCC2CCCO2)cc1OC.O=C(O)C(=O)O (stereo not shown)	14.1
Cc1ccccc1-c1nc(CN2CCC(C(=O)N3CCC(C(N)=O)CC3)CC2)c(C)o1	2.7
COc1ccc(C(CNC(=O)c2cc(S(=O)(=O)N3CCCC3)ccc2Cl)N2CCCC2)cc1 (stereo not shown)	-31.6
CC(Sc1nc2ccccc2c(=O)n1Cc1ccco1)C(=O)c1ccccc1 (stereo not shown)	-53.9
CCCCNC(=O)CNC(=O)c1nn(-c2ccc(OC)c(Cl)c2)c(=O)c2ccccc12	9.5
CCC(=O)Nc1ccc(C(=O)Nc2ccc(OC)cc2[N+](=O)[O-])cc1	13.7
O=C(NC1CCN(CC(=O)N(c2ccccc2)c2ccccc2)CC1)c1ccc([N+](=O)[O-])cc1	-78
CCCNCc1cc(OC)c(OCc2ccccc2)cc1Br.Cl	-28.2
CCN1CCCC1CN(Cc1cc2ccc(C)cc2[nH]c1=O)C(=S)Nc1ccc(F)cc1 (stereo not shown)	-78.5
CN1CCN(c2nc3c(c(=O)n(C)c(=O)n3C)n2Cc2cccc3ccccc23)CC1	-5.1
CCOC(=O)C1(CCc2ccccc2)CCN(C(C)CSC)CC1 (stereo not shown)	-66.6
O=C(CSc1nc(O)cc(=O)[nH]1)N1c2ccccc2Sc2ccccc21	8.9
CCN1CCN(c2oc(-c3ccco3)nc2C#N)CC1	-24.1
C=CCn1c(SCC(=O)NCc2ccco2)nc2ccccc2c1=O	-50.3
CCN(CC)CC(=O)NN(Cc1ccccc1)c1ccccc1.O=C(O)C(=O)O	-73.6
CCNS(=O)(=O)c1ccc(CCC(=O)NCc2cccnc2)cc1	16.8
COc1c2ccoc2c(OC)c2oc(=O)ccc12	-5.65
CCCc1cc(C(=O)Nc2ccccc2C(=O)OC)no1	7.76
Cc1onc(-c2ccccc2Cl)c1C(=O)Nc1ccc2c(c1)OCO2	10.3

Structure (SMILES)	hERG current change (%, negative = inhibition) at 10uM [%]
O=C(NCC1CCCO1)C1CCN(c2ccc(S(=O)(=O)N3CCCC3)cc2)CC1 (stereo not shown)	-4.69
Cc1ccc(OCCCN2CCCC2)c(C)c1.O=C(O)C(=O)O	-27.2
CC(=O)N1CCc2cc(S(=O)(=O)CCC(=O)NCc3ccc(F)cc3)ccc21	-13.8
CCN(CC)CCN(Cc1cc2ccc(C)cc2[nH]c1=O)C(=S)Nc1ccccc1C(=O)OC	-64.2
Cc1ccc(Cn2ccc(NC(=O)c3cc(-c4ccc(Br)cc4)on3)n2)cc1	22.6
Cc1nn(-c2ccccc2)c(C)c1-c1cc(C(=O)N/N=C/c2cccnc2)[nH]n1	-18.7
Cc1cc(-c2ccccc2)n(-c2cc(N/N=C/c3ccccc3O)ncn2)n1	-10.5
CCc1ccc2oc(=O)cc(CN3CCN(CCO)CC3)c2c1	-14.9
C[C@@]12CCC=C[C@H]1[C@H](c1ccc(C(F)(F)F)cc1)N(Cc1ccccc1)C2=O	12.2
O=C(CNc1cc(S(=O)(=O)N2CCCC2)ccc1OCC(F)(F)F)Nc1cc(Cl)cc(Cl)c1	6.5
COc1ccc(C2C(C(=O)Nc3ccc(OC)c(OC)c3)c3ccccc3C(=O)N2C)cc1 (stereo not shown)	27.7
COCCCNC(=O)c1ccccc1NS(C)(=O)=O	4.15
O=C(C1COc2ccccc2O1)N1CCCC1 (stereo not shown)	16.8
CN(Cc1ccccc1)c1ccc(N2C(=O)CCCC2=O)cc1[N+](=O)[O-]	6.5
O=C(CCCCCN1C(=O)[C@@H]2Cc3ccccc3CN2C1=O)N[C@@H](Cc1ccc(O)cc1)C(=O)O	1.02
COCCCN(C)C1CCN(C(=O)Nc2ccc(F)cc2)CC1	-28.8
Cc1ccc(C(=O)NC(=S)Nc2ccccc2C)cc1	-0.104
COc1ccc(S(=O)(=O)N2CCN(C(=O)c3cc(-c4ccc(Br)cc4)n[nH]3)CC2)cc1OC	-13.5
